The other results are listed elsewhere or left out. No count for the full screen is at hand.

Sequences and labels used below:
B1: VH:VL chains; a variant is named by its letters at X, in order (parent)
chain 1: QVQLVQSGAEVKKPGASVKVSCKASGYTFTDYXMHWVRQAPGQGLEWMGXVNPNXXXTTYNQKFEGRVTMTTDTSTSTAYMELRSLRSDDTAVYYCARXNXLDXWGQGTTVTVSS
chain 2: DIQMTQSPSSLSASVGDRVTITCSVSSSVSSIYLHWYQQKPGKAPKLLIYSTSNLASGVPSRFSGSGSGTDFTLTISSLQPEDFATYYCQVYSGYPLTFGGGTKVEIK

Variants of B1 are the subject of this assay. In words: yeast display scFab, FACS + sequencing. The following applies: with MET. The gist of the method:
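Heavy-chain CDR mutant scFab yeast surface library, enriched by two magnetic rounds on HGFR-Fc-coated Protein A beads and then by FACS. Cells were labelled with 1 nM HGFR-Fc in PBSB with 1% milk and anti-Myc for 3 h at room temperature, and the top 50% antigen-positive cells were gated. Round-3 sorted and input populations were deep sequenced in two replicates. Antigen binding call: positive if a sequence occurred in both antigen-positive samples, negative if it occurred only in input.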
Consider FAAETDVF, for which the antigen binding call is reported as “no binding”.
For AARADDWD the value was “no binding”.
On to DTGEDDVY, for which the antigen binding call is listed as “no binding”.
In the case of SAGEGSLV, the antigen binding call is listed as “no binding”.
On to DRAETDVY, for which the antigen binding call was “no binding”.
Regarding SAAGGASD chain 1 L45S, the antigen binding call is reported as “no binding”.
Take YTTKSDGV: the antigen binding call was “no binding”.
As for VTGTGDGA, the antigen binding call is listed as “no binding”.
Turning to STGGDDGA, the antigen binding call is recorded as “no binding”.
Turning to FRRGGSLD, the antigen binding call is given as “binds”.
For YRRGGALD the value was “binds”; for YARGGDLD, “no binding”; for FRRGGALD, “binds”.
As for FARAAALD, the entry is “no binding”; as for DARGGSLD, “no binding”.
As for FREGGALD, the entry is “binds”; as for VEKEGDGA, “no binding”; as for AKAGSYGV, “no binding”.
Take FRGGGDWD: the antigen binding call is “no binding”.
In the case of ARRGSSLD, the antigen binding call is on record as “binds”.
For FRGGGSLD the value was “binds”; for FRKGGSLD, “binds”.
As for FRAEGSLD, the entry is “binds”.
For ATGRASLD the value was “no binding”; for YTEGDDWY, “no binding”.
With SEARSDGF, the antigen binding call is “no binding”.
As for DAKENDVA, the entry is “no binding”; as for YTGGDDVD, “no binding”.
For the variant FRKGTALD, the antigen binding call is given as “binds”.
For FRGKGAGA the value was “binds”.
As for FRGKGSLA, the entry is “binds”; as for FRGKGSGA, “binds”; as for FRTKSDLA, “no binding”.
As for VKEKGDLA, the entry is “no binding”; as for FKGKGFGA, “no binding”; as for FREKGDLA, “binds”.
As for FKGKGSGA, the antigen binding call is recorded as “no binding”.
As for DAKKNASF, the entry is “no binding”; as for VTREGAVA, “no binding”; as for YTEGDDGA, “no binding”.
As for FRGKGAAA, the entry is “binds”; as for FRGKSAAA, “binds”; as for VTGRAAWV, “no binding”.
As for YRRRGFWY, the entry is “no binding”; as for YTERGDVY, “no binding”.
In the case of YRRRGAVY, the antigen binding call is on record as “binds”.
As to YRRRGDVY, the antigen binding call is recorded as “binds”.
As to YRAGDDVY, the antigen binding call was “no binding”.
As for STTGSASF, the entry is “no binding”.
As for FKGRGSSS, the entry is “binds”; as for FKGRGSLS, “binds”.
For FKGRDSGS the value was “no binding”.
Turning to VGATSVSF, the antigen binding call is “no binding”.
With YARADDGS, the antigen binding call is on record as “no binding”.
Consider VEAGDAGS, for which the antigen binding call was “no binding”.
Regarding DAEKGAWA, the antigen binding call was “no binding”.
As for YRTRDDVY, the entry is “no binding”; as for YRGRDALV, “binds”.
As for ARGRDAWV, the entry is “no binding”; as for YRTRDALV, “binds”.
As for VRTEDAWV, the entry is “no binding”; as for FRTRDFLV, “no binding”.
For the variant YRTRDAWV, the antigen binding call is “binds”.
FRGRDDLV: the antigen binding call was “no binding”.
Regarding YRTRDDVV, the antigen binding call was “binds”.
As for DRGRDDVV, the entry is “no binding”; as for YRGRDYGV, “no binding”; as for YARADDGD, “no binding”.
Take YAAETDVF: the antigen binding call is “no binding”.
For VKEKGDGS the value was “no binding”; for VKGTGFLD, “no binding”; for YRAKGALA, “binds”.
For YRAKGSLA the value was “binds”; for ATGANAAV, “no binding”.
In the case of AGGRSFVF, the antigen binding call is listed as “no binding”.
As for YEGRNVGV, the antigen binding call is listed as “no binding”.
As to VAGTGDLA, the antigen binding call is recorded as “no binding”.
Turning to DEGGTDWD, the antigen binding call is on record as “no binding”.
With YRAKGAGA, the antigen binding call is on record as “binds”.
As for YRAKGVGA, the entry is “binds”; as for YRAKGYGA, “no binding”.
For SARGGYWY the value was “no binding”; for YRRRGAAY, “binds”; for DARGGAVY, “no binding”.
Consider YRRKGAAY, for which the antigen binding call is on record as “binds”.
For SRKEGAAY the value was “no binding”.
Turning to YRRGGAAY, the antigen binding call is on record as “binds”.
Consider YRKGGAAY, for which the antigen binding call is given as “binds”.
Consider YRKGGDLY, for which the antigen binding call is recorded as “no binding”.
As for STGRADWA, the antigen binding call is reported as “no binding”.
In the case of SEARSALV, the antigen binding call is “no binding”.
For DEGGTSGV the value was “no binding”; for FKKGDAVS, “no binding”.
As for FKKGSYVF, the entry is “no binding”; as for DKEGGAAV, “no binding”.
Take FKKGSAAV: the antigen binding call is “binds”.
FKKGSAVV: the antigen binding call is “binds”.
Take VAGGDDVF: the antigen binding call is reported as “no binding”.
For DEGKAAGS the value was “no binding”; for YRRRGASA, “binds”; for YRRRGVSA, “binds”.
As to VTGRAALA, the antigen binding call is “no binding”.
For SERRDVLY the value was “no binding”; for DRAGDDWA, “no binding”; for VTETGSLV, “no binding”.
Consider YRGGDSAS, for which the antigen binding call is listed as “binds”.
For FRGRDFVS the value was “no binding”; for VTGGDSAS, “no binding”.
For DAKRDSAS the value was “no binding”; for YRGRDSAS, “binds”.
Consider SAKRDSAS, for which the antigen binding call is on record as “no binding”.
As for DRGRDDGS, the entry is “no binding”.
As for YRGRDSVS, the entry is “binds”; as for YRGGDDSS, “no binding”; as for YRTRDSAS, “binds”.
For VEAGDDSA, the antigen binding call is “no binding”.
As for SEARSDVY, the entry is “no binding”; as for YTEGDFAV, “no binding”; as for VGRGNVGV, “no binding”.
For YRGEGSAS, the antigen binding call was “binds”.
For DATGGDVD the value was “no binding”.
For SKKRGAWA the value was “binds”.
As to SEGRGAAA, the antigen binding call is recorded as “no binding”.
For SKKTGDLY the value was “no binding”; for SKGASAWA, “no binding”.
As for SEKGGSSA, the entry is “no binding”.
Take SKKRGAAA: the antigen binding call is recorded as “binds”.
For SKGEGDWA, the antigen binding call was “no binding”.
Turning to SKERGDWY, the antigen binding call is listed as “no binding”.
Consider SKTKSSSA, for which the antigen binding call was “no binding”.
Turning to SKKRGAWY, the antigen binding call is recorded as “binds”.
For SKKRGASA the value was “binds”; for SKERGDAA, “no binding”.
As for VEKEGDGS, the entry is “no binding”; as for YAAKNDGA, “no binding”; as for YEGGADVV, “no binding”.
As for YRRGGSGY, the entry is “binds”.
Turning to YRRGGAGY, the antigen binding call is “binds”.
For VAGTGDLY the value was “no binding”.
For VRAGADVD the value was “no binding”; for VRERSSVD, “no binding”; for VRTRAAVD, “binds”.
For the variant VTTRAAVS, the antigen binding call is “no binding”.
Regarding VRTRASVD, the antigen binding call was “binds”.
In the case of VTTRASGD, the antigen binding call is listed as “no binding”.
YTAGSDGV: the antigen binding call is “no binding”.
As for VKGRGYGA, the entry is “binds”; as for VKGEGYGA, “no binding”.
For YKGRGYGA, the antigen binding call was “binds”.
Take VAGAGYGA: the antigen binding call was “no binding”.
Turning to VRRGDVGV, the antigen binding call is given as “no binding”.
For VKAKDAGY the value was “no binding”; for VRRGDAGY, “binds”.
As for VRRGDDVY, the entry is “no binding”; as for VRKKGYVY, “no binding”.
With VRAKGAGY, the antigen binding call was “binds”.
Regarding VEGGGSSV, the antigen binding call is recorded as “no binding”.
Turning to DREEGDWA, the antigen binding call is recorded as “no binding”.
For VRGGDDGS the value was “no binding”; for VRGRDAVS, “binds”.
As for VAGGDAVA, the entry is “no binding”; as for VRGKAAVS, “no binding”.
As for VRGGDAAS, the entry is “binds”; as for VEGGGAAS, “no binding”.
Regarding VRGRDDSA, the antigen binding call is on record as “no binding”.
For DRGGDAVA the value was “no binding”.
In the case of VRGGDAVS, the antigen binding call was “binds”.
As for VRGGDAVA, the entry is “binds”.
As for VRGGDAVY chain 1 G44D, the entry is “no binding”.
As for VAGGDAAA, the antigen binding call is given as “no binding”.
Take DTGTGDWV: the antigen binding call is given as “no binding”.
As to SEEEGDAV, the antigen binding call is on record as “no binding”.
As for VKGAGDLA, the entry is “no binding”.
As for VGGTDFVA, the entry is “binds”.
As for VGGTSDVA, the entry is “no binding”.
For the variant VRRTDFVA, the antigen binding call was “no binding”.
Turning to VGGGADGA, the antigen binding call was “no binding”.
As for VRRRSSLA, the entry is “binds”.
Regarding VKRATVLA, the antigen binding call is reported as “no binding”.
Turning to VKRRSVGA, the antigen binding call is listed as “no binding”.
For VKRRSSLA the value was “binds”; for YRRESSGV, “binds”; for YRRESSGY, “binds”.
Regarding YRREGSGV, the antigen binding call is on record as “binds”.
In the case of DGERDYSD, the antigen binding call was “no binding”.
On to YRERGAWV, for which the antigen binding call is reported as “binds”.
VRERGSWV: the antigen binding call is listed as “binds”.
With VRERGDWV, the antigen binding call was “no binding”.
As for YRERGSWV, the entry is “binds”; as for FRERGSWV, “binds”; as for DREEGSWV, “no binding”.
Turning to VEEEGSWV, the antigen binding call is “no binding”.
In the case of VTGEDAGD, the antigen binding call is listed as “no binding”.
For YREEGDVF the value was “no binding”; for YRRGSSLF, “binds”; for YRRGSSVF, “binds”.
YRGGGSVF: the antigen binding call is “binds”.
For YRGANSVF the value was “binds”; for VTGGDDSA, “no binding”; for VAGTGSSA, “no binding”.
Take VGGGADGV: the antigen binding call was “no binding”.
As for VEGAASWV, the entry is “no binding”.
On to AAGRAYGA, for which the antigen binding call is recorded as “no binding”.
As for YRRGGSVF, the entry is “binds”; as for YRRAADSD, “no binding”; as for YRTGAAAD, “binds”.
As for YRTGASSD, the antigen binding call was “binds”.
For YRTGAASD the value was “binds”; for YAGGTSSD, “no binding”.
For YRGAASSD the value was “binds”; for DETGGSSD, “no binding”.
